TGFb inhibitor: blocks TGF-b signaling; Potency, µM (titrated, usually from 46.1 µM), usual class: inhibitors; 1.2% of 410,000 active; AID 588855; HepG2 CAGA-GFP TGF-b/SMAD3 reporter, GFP fluorescence, 18 h; TGF-beta stimulated, 500 pg/mL final; note: nearly all actives have a fitted effect of over 65% in size
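Inhibition of TGF-beta-driven CAGA-GFP reporter expression in HEPG2 cells is measured by cellular GFP fluorescence after 18 h stimulation with 500 pg/mL recombinant TGF-beta in 1% FBS medium at 37 degrees C.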
ATXN2 expr inh: ATXN2 expression inhibition | HEK-293 ATXN2-luciferase reporter, luminescence, 24 h | Potency, µM (titrated, usually from 57 µM), most hits filed as inhibitors | 0.72% of 360,000 active; note: nearly all actives have a fitted effect of over 55% in size
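qHTS (up to 57 uM final) was run with 24 h compound exposure of reporter cells at 37 °C. Each well was multiplexed: SteadyGlo luminescence measured ATXN2-luciferase expression after a fluorogenic Gly-Phe-AFC viability readout (25 uM final).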
HepG2 viability: counter-screen for TGF-b inhibitors: cytotoxicity in HepG2 cells. Potency, µM (highest dose often 46.1 µM), hits mostly cytotoxic. HepG2 CAGA-GFP viability, ATP luminescence, 18 h. 0.76% of 410,000 active
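HepG2 CAGA-GFP cells (1000/well, DMEM with 1% FBS) received compound, then TGF-beta at 500 pg/mL final, and were incubated 18 hours at 37 degrees C. Viability was read by CellTiter-Glo luminescence. Media-only wells were set as complete cell-killing and DMSO as no toxicity.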
GLP1R ag: agonists of human GLP-1 receptor. HEK293 GLP-1R CRE-luciferase, luminescence, 4-6 h; cells express a hypersensitive GLP-1R form. Potency, µM (series often up to 45.6 µM), usual class: activators. 0.007% of 380,000 active. AID 624172
Target sequence (P43220 whole entry, looked up): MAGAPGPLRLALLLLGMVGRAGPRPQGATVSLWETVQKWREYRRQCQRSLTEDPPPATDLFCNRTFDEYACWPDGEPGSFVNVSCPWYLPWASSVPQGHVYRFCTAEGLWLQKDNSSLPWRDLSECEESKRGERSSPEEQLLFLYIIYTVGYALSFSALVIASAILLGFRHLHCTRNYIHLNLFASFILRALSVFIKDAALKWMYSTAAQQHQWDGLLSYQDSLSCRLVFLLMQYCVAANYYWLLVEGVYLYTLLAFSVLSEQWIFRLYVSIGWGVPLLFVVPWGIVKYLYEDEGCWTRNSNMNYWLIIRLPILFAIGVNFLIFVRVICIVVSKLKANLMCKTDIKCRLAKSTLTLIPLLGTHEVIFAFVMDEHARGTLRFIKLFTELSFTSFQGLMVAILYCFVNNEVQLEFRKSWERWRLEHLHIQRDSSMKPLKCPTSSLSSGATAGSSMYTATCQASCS
GLP1R inv ag: acts as inverse agonist at human GLP-1 receptor | P43220 | HEK293 GLP-1R CRE-luciferase, luminescence, 24 h; GLP-1R form is constitutively active | Potency, µM (doses to about 38.3 µM), usual class: inhibitors | 1.6% of 410,000 active | AID 624417; note: nearly all actives have a fitted effect of over 55% in size
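Cells are plated, allowed 12 hours at 37 deg C, then treated with compounds for 24 hr before luciferase detection reagent is added and luminescence is read after 12 min at room temperature. The HEK293 line carries constitutively active GLP-1R with a cAMP-responsive reporter.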
ATXN viability: reduces viability in counter-screen for ATXN expression inhibitors | S2 cells (HEK-293 line with an ATXN2-luciferase reporter) viability, CellTiter-Fluor protease fluorescence, 24 h | Potency, µM (top dose mostly 56.7 µM), hits mostly cytotoxic | 0.49% of 400,000 active | AID 651635; note: nearly all actives have a fitted effect of over 40% in size
Large screens that a line does not name were inactive; ! = repeats disagree. The list is not random: actives were taken first. Their share in the collection is about 3.7%. Calls come from the whole dose curve; as a rule, active = well fitted curve in the direction sought with a large enough effect; inconclusive = small, poorly fitted or top-dose-only effect, or another doubt; inactive = no such curve, though single readings can be large; an effect the other way counts as inactive or inconclusive.

CS(=O)(=O)c1ccc(C(=O)OCC(=O)Nc2cc(C(F)(F)F)ccc2Cl)cc1[N+](=O)[O-]	TGFb inhibitor 8.9µM (no result: ATXN2 expr inh, GLP1R ag, GLP1R inv ag, ATXN viability)
CCOc1ccccc1NC(=O)c1ccc(F)c(S(=O)(=O)N2CCN(c3ccc(F)cc3)CC2)c1	none (no result: ATXN2 expr inh, GLP1R ag, ATXN viability)
C=CCOC(=O)C1=C(C)NC(SCC)=C(C#N)C1c1ccc(Cl)cc1 (stereo not drawn)	TGFb inhibitor 13µM, ATXN2 expr inh 16µM, GLP1R inv ag inconclusive, ATXN viability inconclusive
C=CCNC(=O)c1cnn2c1NC(=C)C=C2C	none (no result: ATXN2 expr inh, GLP1R ag, GLP1R inv ag, ATXN viability)
Cc1ccc(NC2=C/C(=N/S(=O)(=O)c3cccs3)c3ccccc3C2=O)cc1	TGFb inhibitor inconclusive, ATXN2 expr inh 7.9µM, HepG2 viability 4µM, GLP1R inv ag inconclusive, ATXN viability 7.9µM
CC(C)CCNC(=O)C1CCN(C(=O)c2cc3sccc3n2Cc2ccc(Cl)cc2)CC1	TGFb inhibitor 6.31µM (no result: ATXN2 expr inh, GLP1R ag, ATXN viability)
Cc1nc(N2CCCCC2)c2c(C)c(C(=O)Nc3ccc4c(c3)OCCO4)sc2n1	TGFb inhibitor inconclusive, GLP1R inv ag 5.6µM, ATXN viability inconclusive (no result: ATXN2 expr inh)
Cc1cccc(C(=O)NC(NCCc2ccccc2)C(Cl)(Cl)Cl)c1 (stereo not drawn)	GLP1R inv ag 4.47µM
CCOC(=O)c1c(C)n(C)c2ccc(OCC(O)CNCCc3ccccc3)cc12 (stereo not drawn)	TGFb inhibitor inconclusive, GLP1R inv ag 11µM, ATXN viability inconclusive (no result: ATXN2 expr inh)
Cc1ccc2c(CNCc3ccc(C)o3)c(C(=O)O)n(Cc3ccc(F)cc3)c2c1	ATXN2 expr inh inconclusive, GLP1R inv ag inconclusive (no result: ATXN viability)
CC(=O)N1c2ccccc2C(=O)C1N1CCN(c2cc(Cl)ccc2C)CC1 (stereo not drawn)	GLP1R inv ag inconclusive (no result: ATXN2 expr inh, GLP1R ag, ATXN viability)
CCCn1c(=O)c2sccc2n2c(CCCC(=O)NC3CCC(C)CC3)nnc12 (stereo not drawn)	none (no result: ATXN2 expr inh, GLP1R ag, ATXN viability)
COc1ccc(CCC(C)N2CCC(CO)(Cc3ccccc3)CC2)cc1 (stereo not drawn)	GLP1R inv ag 7.9µM
Cc1ccn2cc(-c3ccc(O)c(O)c3)nc2c1	TGFb inhibitor 11.2µM, ATXN viability inconclusive (no result: ATXN2 expr inh)
Cc1cc(C(=O)COC(=O)c2ccc(O)cc2)c(C)n1-c1ccccc1F	GLP1R inv ag 10µM
CC(CC(C#N)(c1ccccc1)C(C)C)N(C)C (stereo not drawn)	none (no result: TGFb inhibitor, HepG2 viability, GLP1R ag, GLP1R inv ag)
COc1cc([C@@H]2c3cc4c(cc3[C@@H](O[C@@H]3O[C@@H]5CO[C@@H](c6cccs6)O[C@@H]5[C@H](O)[C@@H]3O)[C@H]3COC(=O)[C@H]23)OCO4)cc(OC)c1O	ATXN2 expr inh 0.172µM (no result: TGFb inhibitor, HepG2 viability, GLP1R ag, GLP1R inv ag, ATXN viability)
O=C(Cn1nc(Cc2cccnc2)c2ccccc2c1=O)Nc1cccc(C(F)(F)F)c1	TGFb inhibitor inconclusive (no result: ATXN2 expr inh, GLP1R ag, ATXN viability)
N#C/C(=C(/O)c1ccc([N+](=O)[O-])o1)c1nc2ccccc2[nH]1	TGFb inhibitor inconclusive, ATXN viability inconclusive (no result: ATXN2 expr inh)
C=Cc1ccc(Cn2c(C(=O)O)c(CNCc3cccs3)c3ccc(C)cc32)cc1	TGFb inhibitor inconclusive, ATXN2 expr inh inconclusive, HepG2 viability 13µM, GLP1R inv ag inconclusive (no result: GLP1R ag, ATXN viability)
O=C(CN1CCCC1)N1c2ccccc2Sc2ccccc21	none
CC(C)=CCC1=C(OCC(=O)O)C(=O)c2ccccc2C1=O	TGFb inhibitor 14µM, HepG2 viability 11µM, ATXN viability inconclusive (no result: ATXN2 expr inh)
COc1ccccc1CNC(=O)Nc1nc(C(N)Cc2ccc(Cl)cc2)cs1 (stereo not drawn)	TGFb inhibitor inconclusive, ATXN2 expr inh inconclusive, GLP1R inv ag inconclusive, ATXN viability 32µM
COc1ccc(CC(N)c2csc(NC(=O)Nc3ccccc3Cc3ccccc3)n2)cc1 (stereo not drawn)	TGFb inhibitor inconclusive, ATXN2 expr inh inconclusive, HepG2 viability 22µM, GLP1R inv ag inconclusive, ATXN viability inconclusive
COC(=O)[C@@H]1C[C@@H](NC(=O)c2cccc3c(C)c(C)[nH]c23)CN1Cc1cccc2ccccc12	none (no result: TGFb inhibitor, ATXN2 expr inh, HepG2 viability, GLP1R ag, GLP1R inv ag)
CCN(CC)C(=O)[C@H]1C[C@H](CC(=O)NCc2cccc(C(F)(F)F)c2)C(=O)N2CCc3c([nH]c4cc(CCC(=O)N(C)C)ccc34)[C@]12C	ATXN viability inconclusive
CC(Oc1ccccc1)C(=O)Nc1ccc(S(=O)(=O)N2CCCC2)cc1 (stereo not drawn)	none
COC(=O)c1[nH]c2ccc(C)cc2c1NC(=O)CN1CCN(c2ccc(F)cc2)CC1	GLP1R inv ag 4µM, ATXN viability inconclusive
N#CC(C#N)=C1C=CC=CN1/C(=C\c1ccco1)C(=O)c1ccc(-c2ccccc2)cc1	TGFb inhibitor 7.08µM, ATXN2 expr inh inconclusive, HepG2 viability 11.2µM, GLP1R inv ag inconclusive, ATXN viability inconclusive
COc1ccccc1NC(=O)Nc1nc(C(N)C(C)C)cs1 (stereo not drawn)	TGFb inhibitor inconclusive, ATXN2 expr inh inconclusive, GLP1R inv ag inconclusive
CCN(Cc1ccccc1)S(=O)(=O)c1ccc(C(=O)N(CCCN(C)C)c2nc3cc4c(cc3s2)OCCO4)cc1	TGFb inhibitor inconclusive, ATXN2 expr inh inconclusive, GLP1R inv ag 12.6µM, ATXN viability inconclusive
COc1ccccc1N1CCN(CCCNC(=O)c2cnn(-c3ccccc3)c2C2CCN(C(=O)OC(C)(C)C)CC2)CC1	TGFb inhibitor inconclusive, GLP1R inv ag inconclusive (no result: ATXN2 expr inh, GLP1R ag, ATXN viability)
CO[C@@H](C(=O)N1Cc2[nH]nc(NC(=O)c3ccc(N4CCN(C)CC4)cc3)c2C1)c1ccccc1	ATXN2 expr inh 27.3µM (no result: TGFb inhibitor, HepG2 viability, GLP1R ag, GLP1R inv ag, ATXN viability)
Cc1ccc(N2CCN(Cc3nnc(-c4ccccc4F)o3)CC2)c(C)c1	GLP1R inv ag inconclusive (no result: GLP1R ag)
Cc1ccc2c(Sc3ccccc3)c(C(=O)NCc3ccccc3F)[nH]c2c1	none (no result: GLP1R ag)
CNC(=S)N/N=C/c1c(C)cccc1Cl	GLP1R inv ag inconclusive
COc1ccc2nc(N=Nc3ccc(O)c4ccccc34)sc2c1	TGFb inhibitor inconclusive, ATXN2 expr inh 14.1µM, ATXN viability 14.1µM
Cc1ccc2c(c1)CN(CCNC(=O)C(C)Oc1ccccc1)CC(C)O2 (stereo not drawn)	none (no result: TGFb inhibitor, ATXN2 expr inh, HepG2 viability, GLP1R ag, GLP1R inv ag)
COC(=O)c1[nH]c2ccc(C)cc2c1NC(=O)CN1CCC(C)CC1	GLP1R inv ag 6.3µM
COc1cccc(CCNC(=O)c2cnc3sc(N4CCCC4)nn3c2=O)c1	TGFb inhibitor inconclusive (no result: GLP1R ag)
CCOC(=O)N1CCN(Cc2nc3cc(NC(=O)c4ccc([N+](=O)[O-])cc4)ccc3n2C(C)C)CC1	GLP1R inv ag inconclusive (no result: ATXN2 expr inh, GLP1R ag, ATXN viability)
